Reference: PubChem BioAssay (NCI)
The panel holds about 79,000 compounds, 15% with a hit somewhere; the sample as a whole holds those more often. Active and inactive are the calls of the source. Rule as the data show it: active = growth inhibition above about 70%; inactive = the rest.

Tests used:
[1] = NCI Yeast Anticancer Drug Screen. Data for the rad52 strain (AID 147);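 also: 0% = growth of vehicle-treated control cultures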; settings: S. cerevisiae rad52 mutant growth inhibition, stronger effect = higher value
Summary of the method: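 Vehicle-treated cultures served as the reference for growth inhibition of compound-exposed yeast bearing a DNA repair mutation.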

[2] = NCI Yeast Anticancer Drug Screen. Data for the wt1 strain (AID 149);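 also: 0% = growth of vehicle-treated wt1 cultures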; settings: S. cerevisiae wt1 strain (SPY 50644) growth inhibition, stronger effect = higher value
Summary of the method: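 Measured: growth of wt1 yeast under compound versus vehicle treatment, reported as inhibition.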

[3] = NCI Yeast Anticancer Drug Screen. Data for the rad50EPP+ strain (AID 151);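 also: 0% = growth of vehicle-treated control cultures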; settings: S. cerevisiae rad50 mutant strain, stronger effect = higher value
Summary of the method: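 In this screen, rad50EPP+ yeast were exposed to compounds. Growth inhibition was scored against vehicle-treated controls.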

[4] = NCI Yeast Anticancer Drug Screen. Data for the mgt1 strain (AID 153); settings: S. cerevisiae mgt1 mutant growth inhibition, stronger effect = higher value
Summary of the method: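 mgt1 strain exposed; growth vs vehicle control recorded as inhibition.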

[5] = NCI Yeast Anticancer Drug Screen. Data for the rad50 strain (AID 155);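 also: 0% = growth of vehicle-only cultures of the same strain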; settings: S. cerevisiae rad50 strain growth inhibition, stronger effect = higher value
Summary of the method: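 Growth of the mutant yeast was measured after compound exposure and referenced to vehicle-treated cultures.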

[6] = NCI Yeast Anticancer Drug Screen. Data for the mec2-1 strain (AID 157); settings: S. cerevisiae mec2-1 strain, stronger effect = higher value
Summary of the method: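 Vehicle-treated cultures served as reference for growth inhibition of compound-exposed mec2-1 yeast.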

[7] = NCI Yeast Anticancer Drug Screen. Data for the sgs1 mgt1 strain (AID 161);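 also: 0% = growth of cultures given vehicle only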; settings: S. cerevisiae sgs1 mgt1 strain, stronger effect = higher value
Summary of the method: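 Mutant yeast exposed to compound; growth scored against vehicle-only wells.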

[8] = NCI Yeast Anticancer Drug Screen. Data for the CLN2oe strain (AID 163);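 also: 0% = growth of vehicle-only control cultures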; settings: S. cerevisiae CLN2oe strain, stronger effect = higher value
Summary of the method: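 Inhibition relative to vehicle-treated yeast is reported. Cells: strain with genetic alteration in cell-cycle control, grown with compound.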

[9] = NCI Yeast Anticancer Drug Screen. Data for the cln2 rad14 strain (AID 165);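 also: 0% = growth equal to vehicle treated cultures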; settings: S. cerevisiae cln2 rad14 strain, stronger effect = higher value
Summary of the method: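 Each compound was tested on cln2 rad14 yeast. Inhibition of growth was calculated against vehicle-exposed controls.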

[10] = NCI Yeast Anticancer Drug Screen. Data for the bub3 strain (AID 167); settings: S. cerevisiae bub3 mutant strain, stronger effect = higher value
Summary of the method: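 Whole-cell yeast assay. The mutant strain was incubated with compounds, and growth inhibition was determined by comparison with vehicle-treated cells.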

[11] = NCI Yeast Anticancer Drug Screen. Data for the wt2 strain (AID 169);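 also: 0% = growth of vehicle-treated yeast cultures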; settings: S. cerevisiae wt2 strain growth inhibition, stronger effect = higher value
Summary of the method: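 Inhibition of yeast growth was determined after compound treatment, normalised to controls receiving only vehicle.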

[12] = NCI Yeast Anticancer Drug Screen. Data for the mlh1 strain (AID 171);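 also: 0% = growth of vehicle-treated control cultures of the same strain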; settings: S. cerevisiae mlh1 strain growth inhibition, stronger effect = higher value
Summary of the method: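 Vehicle-normalised growth inhibition of a repair- or checkpoint-altered yeast strain following compound treatment.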

[13] = NCI Yeast Anticancer Drug Screen. Data for the sgs1 strain (AID 173);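 also: 0% = growth of vehicle-only control cultures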; settings: S. cerevisiae sgs1 mutant, stronger effect = higher value
Summary of the method: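 Screen format: yeast with repair or checkpoint alterations, compound exposure, growth read relative to vehicle.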

[14] = NCI Yeast Anticancer Drug Screen. Data for the mlh1 rad18 strain (AID 175); settings: S. cerevisiae mlh1 rad18 strain growth inhibition, stronger effect = higher value
Summary of the method: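 Vehicle-treated cultures served as the reference for growth inhibition in a yeast strain carrying DNA damage repair alterations exposed to each compound.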

[15] = NCI Yeast Anticancer Drug Screen. Data for the rad18 strain (AID 177); settings: S. cerevisiae rad18 mutant growth inhibition, stronger effect = higher value
Summary of the method: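 Test articles were incubated with altered yeast defective in DNA damage repair. Results are given as inhibition of growth versus vehicle.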

[16] = at 5.0 µM (retest, dose inferred, filed as 0.5)
[17] = at 50.0 µM (retest, dose inferred, filed as 5.0)

Measured: growth inhibition

Cc1c(C2=C(Br)C(=O)N(C)C2=O)c(=O)n(C)c(=O)n1C
inactive: [1]; at 1.2 µM 11% | [1]; at 3.7 µM 26% | [1]; at 11.0 µM 51% | [1]; at 33.0 µM 67% | [2]; at 1.2 µM 4% | [2]; at 3.7 µM 13% | [2]; at 11.0 µM 23% | [2]; at 33.0 µM 35% | [3]; at 1.2 µM 0% | [3]; at 3.7 µM -2% | [3]; at 11.0 µM -2% | [3]; at 33.0 µM 1% | [3]; at 100.0 µM 3% | [4]; at 1.2 µM -1% | [4]; at 3.7 µM 0% | [4]; at 11.0 µM 8% | [4]; at 33.0 µM 23% | [5]; at 1.2 µM 6% | [5]; at 3.7 µM 15% | [5]; [16] 10% | [5]; at 11.0 µM 46% | [5]; [17] 55% | [6]; at 1.2 µM 7% | [6]; at 3.7 µM 15% | [6]; [16] -3% | [6]; at 11.0 µM 26% | [6]; at 33.0 µM 45% | [6]; [17] 20% | [6]; at 50.0 µM 56.1% | [7]; [16] 0% | [7]; [17] 5% | [7]; at 50.0 µM 58.6% | [8]; at 1.2 µM -2% | [8]; at 3.7 µM 0% | [8]; at 11.0 µM 1% | [8]; at 33.0 µM 10% | [8]; at 100.0 µM 44% | [9]; [16] 20% | [9]; [17] -14% | [9]; at 50.0 µM 3.95% | [10]; at 1.2 µM 1% | [10]; at 3.7 µM 4% | [10]; [16] 6% | [10]; at 11.0 µM 18% | [10]; at 33.0 µM 47% | [10]; [17] 57% | [10]; at 50.0 µM 28.1% | [11]; at 1.2 µM 0% | [11]; at 3.7 µM 3% | [11]; at 11.0 µM 11% | [11]; at 33.0 µM 39% | [12]; at 1.2 µM 0% | [12]; at 3.7 µM 3% | [12]; at 11.0 µM 13% | [12]; at 33.0 µM 48% | [13]; at 1.2 µM 2% | [13]; at 3.7 µM 11% | [13]; at 11.0 µM 22% | [13]; at 33.0 µM 60% | [14]; [16] 4% | [15]; at 1.2 µM 17% | [15]; at 3.7 µM 46%
active: [1]; at 100.0 µM 87% | [2]; at 100.0 µM 73% | [4]; at 100.0 µM 91% | [5]; at 33.0 µM 78% | [5]; at 50.0 µM 81.9% | [5]; at 100.0 µM 91% | [6]; at 100.0 µM 94% | [10]; at 100.0 µM 91% | [11]; at 100.0 µM 95% | [12]; at 100.0 µM 97% | [13]; at 100.0 µM 94% | [14]; [17] 84% | [14]; at 50.0 µM 91.7% | [15]; at 11.0 µM 75% | [15]; at 33.0 µM 88% | [15]; at 100.0 µM 96%
